From PubChem BioAssay
The list is not random: actives were taken first. Their share in the collection is about 3.5%.
MITF primary – human MITF inhibition, primary screen | inhibition, % at 2.6 µM | 650,000 tested, 0.91% active | O75030 | AlphaScreen MITF homodimerization, bead proximity signal | AID 1259374; in the data active = inhibition above about 50%;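 note: 0% = vehicle wells with protein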
GPR151 ag – activators of human GPR151; Q8TDV0; 650,000 tested, 1% active; activation, % at 11.2 µM; PathHunter beta-arrestin GPR151 cells, luminescence; in the data active = activation above about 4.9%;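 note: 0% = median of compound wells and 100% = cells with positive control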
TEAD-YAP block – TEAD-YAP interaction inhibition | HEK-TIYL cells, TEAD-Gal4/YAP UAS-luciferase luminescence | inhibition, % at 9.12 µM | 640,000 tested, 1.4% active | AID 1259422; in the data active = inhibition above about 32%;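 note: 0% = median of test compound wells and 100% = reference inhibitor wells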
FBW7 activator – activators of human E3 ligase FBW7. Q969H0. AlphaScreen FBW7–phospho-cyclin E peptide binding, activator screen. normalized activity (activation), % at 26.1 µM. 650,000 tested, 0.13% active; in the data active = normalized activity above about 1.9%;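 note: purified mutant Fbw7 with reduced substrate affinity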
* marks the source's active call; other numbers are inactive results.

SMILES	MITF primary	GPR151 ag	TEAD-YAP block	FBW7 activator
COc1ccccc1/C=C1\C(=O)ON=C1C	71*	2	-2	0
COc1cccc(/C=C2\N=C(c3cc(Br)ccc3OC)OC2=O)c1	-4	0	12	0
Cn1cccc(C(=O)Nc2ccc(CN3CCN(c4ccccn4)CC3)cc2)c1=O	7	-9	46*	0
COc1cccc(CCc2nc3c(OC)cc(-c4cn[nH]c4)cc3c(=O)[nH]2)c1	16	-1	36*	1
CCn1nnc(NC(=O)c2ccc(OC(C)C)cc2)n1	9	-5	44*	0
Oc1cccc(-c2cnc3ccc(NC4CCOCC4)nn23)c1	9	0	33*	2.2*
COC(=O)CCCNc1nncc(-c2ccc3c(c2)OCO3)n1	2	1	35*	0
COC(=O)c1sc2cc(NC(=S)NN3CCOCC3)ccc2c1Cl	1	1	-5	0
O=C(N/N=C/c1ccccc1)c1cc([N+](=O)[O-])ccc1O	8	-9	15	0
CCOC(=O)C1=C(C)NC(=S)NC1c1c(OCC(=O)OC)ccc2ccccc12 (stereo not given)	1	-1	-1	0
Nc1cc(Cl)nc(Nc2ccc(Br)cc2)c1[N+](=O)[O-]	23	-1	-5	1
COc1ccc(S(=O)(=O)N2CCN(CC(=O)c3ccc(OC)c(OC)c3)CC2)cc1	1	1	-3	0
C=C/C=C(/C=C1/C(=O)NC(=O)N(C)C1=O)\C=C\CSC	13	-1	-9	0
CSc1cccc(NC(=O)C(CC(C)C)N2Cc3ccccc3C2=O)c1 (stereo not given)	7	-1	5	1
Nc1nonc1N=NN(Cc1ccc(Cl)cc1Cl)c1nonc1N	73*	2	10	0
O=C(COc1ccc(F)cc1)Nc1c(F)cccc1F	-7	0	-28	0
O=C(N/N=C/c1ccccc1O)c1n[nH]c2c1CCCC2	4	-3	33*	-2
COc1cc(SC)ccc1C(=O)N1CCN(c2ccccc2OC)CC1	18	0	56*	1
OC(COc1ccc(Cl)cc1)CN1C2=NCCN2c2ccccc21 (stereo not given)	11	-1	40*	1
CCN(CC)CCn1c2ccccc2n2cc(-c3ccc(Cl)c(Cl)c3)nc12	-4	-1	9	6.2*
C(=N\Nc1nc2ccccc2[nH]1)/c1ccccn1	46	-8	95*	-1
Cc1nnc2c(Nc3ccccc3N3CCCCC3)nc3ccccc3n12	2	0	-4	0
O=[N+]([O-])c1cccc(C=Nc2ccccc2)c1O	8	2	5	0
COc1ccc(C2CC(c3ccccc3)=NN2C(=S)Nc2ccccc2)cc1OC (stereo not given)	-7	1	-9	0
O=C(Nc1nnc(S(=O)(=O)N2CCc3ccccc32)s1)c1ccco1	1	2	2	0
SMILES	MITF primary	GPR151 ag	TEAD-YAP block	FBW7 activator
CCCCc1ccc(C(=O)Nc2cc3ccc(OC(C)=O)cc3oc2=O)cc1	13	0	-2	0
O=C(c1ccc(F)cc1)c1ccc(Oc2ccc(S(=O)(=O)N3CCOCC3)cn2)cc1	19	1	2	0
O=C(Cn1c(=O)[nH]c2ccccc21)NCc1ccc2c(c1)OCO2	6	-6	75*	0
O=C(O)c1ccc2oc(-c3ccccc3)nc2c1	4	-9	55*	0
COc1ccc(-c2c(C)c3cc(OC)ccc3oc2=O)cc1	2	-2	-8	0
O=C(Nc1ccc(-c2nc3ccccc3c(=O)o2)cc1)C1CC1	-5	-6	48*	0
CNC(=O)c1ccccc1Nc1cc(Nc2ccc3c(c2)OCO3)ncc1C(F)(F)F	-7	0	41*	0
COC(=O)Cn1nnc2c(cnn2-c2ccccc2)c1=O	10	-3	-39	1
COCCCn1c(=O)[nH]c2ncc(-c3cnc(OC)nc3)nc21	15	-1	-3	2.2*
COc1ccc(-c2nsc3c(N4CCOCC4)ncnc23)cc1	-22	0	82*	0
Cc1cc(O)c(C(=O)/C=C/c2ccccc2Br)c(=O)o1	-12	0	-2	0
CCCCn1c(=O)c2c(nc3n(Cc4ccc(OC)cc4)c(C)cn23)n(C)c1=O	11	0	3	1
CC(C)N(CCNc1nc(Nc2nccc3ccccc23)nc2c1ncn2C(C)C)C(C)C	20	-1	50*	0
O=C(O)c1ccc([N+](=O)[O-])cc1C(=O)Nc1ccc(I)cc1	2	0	9	0
CCCCNc1ncnc2sc(C)cc12	1	0	37*	0
